Experimental data from PubChem BioAssay (NCATS).
Inconclusive results are not listed. The call rests on the fitted dose curve; in most records, active means well fitted curve in either direction with a large enough effect (not every such curve was filed as active); inconclusive means small, poorly fitted or top-dose-only effect, or another doubt; inactive means flat fitted curve, though single readings scatter.

Test: Stat Signaling Pathway (AID 446)
Conditions: ME-180 (cervical carcinoma) SIE beta-lactamase reporter, IL-6 stimulated, 5 h; at 17.2 µM (top of the series) unless noted
Procedure: NCGC Assay Overview: The IL-6/STAT signaling pathway was assayed in ME-180 cervical carcinoma cells by a beta-lactamase reporter gene controlled by a STAT Inducible Element (SIE). This reporter is induced by IL-6 at 40 pM AC50 and inhibited by the pan JAK inhibitor, 2-(1,1-Dimethylethyl)-9-fluoro-3,6-dihydro-7H-benz[h]-imidaz[4,5-f]isoquinolin-7-one, at approximately 10 nM AC50. Plated cells were incubated overnight and on the following day, stimulated with 40 pM IL-6 for 5 hrs. The assay was screened at the AC50 of IL-6 activation to identify both inhibitors and activators of IL-6/STAT signaling.
NCGC Assay Protocol Summary: Cells were trypsinized, washed in assay medium (AM, OPTI MEM with 0.5% fetal bovine serum, 0.1 mM nonessential amino acids, 1 mM sodium pyruvate, 10mM HEPES pH 7.3, 100U/ml penicillin, and 100 ug/ml streptomycin) and suspended at 6 x 10e5/ml in AM. Approximately […] cells in 5 uL/well was dispensed into 1536 well plates and the cells were incubated overnight at 37 C. 23 nL of compound were delivered by a pin tool and 1 uL of IL-6 (40 pM final concentration in AM) was added. After centrifugation at 1000 rpm for less than a minute, plates were incubated at 37C for 5 hrs. One uL of detector mix (LiveBLAzerTM, Invitrogen) was added, the plates incubated at room temperature for 2.5 hrs, and fluorescence intensity at 460 and 530 nm emission was measured at 405 nm excitation by an Envision (Perkin Elmer) or Safire II (Tecan). Data were normalized by GeneData to the controls for AC90 stimulation (300 pM IL-6) and to AC90 inhibition (125 nM Jak inhibitor, 40 pM IL-6 in AM).
On the % scale 0 is the no-effect control and ±100 the full control effect.

activity, negative = inhibition, inactive:
COc1ccc(C(=O)C2CCCCC2=O)cc1 (stereo not given) 8.28%, CC1N(O)C(c2ccc(Cl)cc2Cl)N(O)C1(C)C (stereo not given) 2.16%, CCOCCSc1nc2c(c(=O)[nH]c(=O)n2C)n1CCCc1ccccc1 -3.21%, COC(=O)CCc1c(C)[nH]c(C(=O)OCc2ccccc2)c1C 5.36%, NC(Cc1ccc(Oc2ccc(O)cc2)cc1)C(=O)O (stereo not given) -1.48%, CC(C)(C)C1=Nn2c(nnc2-c2ccco2)SC1 8.01%, O=C1c2ccccc2C(=O)N1CCN1CCc2ccccc21 -3.43%, CCC(CC)C1C(C#N)=C(N)Oc2n[nH]c(C)c21 (stereo not given) -16.5%, Cc1ccc2[nH]c(CCN(C)C)c(CC#N)c2c1 5.44%, Nc1nnnn1/N=C/c1ccccn1 -2.26%, COc1cccc(C2/C(=C(/O)c3ccc(C)cc3)C(=O)C(=O)N2Cc2ccco2)c1 (stereo not given) -9.32%, CCc1c(C)c2cc(Cl)c(O)c(CN3CCCCC3)c2oc1=O 11.7%, Cc1ccc(S(=O)(=O)NC(=O)Nc2ncc3c(n2)CC(c2ccco2)CC3=O)cc1 (stereo not given) -2.33%, CCOC(=O)c1cc(CC)sc1NC(=O)C1CC1 -13.8%, COc1ccc(N2CCN(C3CC(=O)NC3=O)CC2)cc1 (stereo not given) 17.5%, Cc1ccc(-c2nnc(OCCN3CCOCC3)c3ccccc23)cc1 -1.56%, COc1ccc(OC)c(C2C(C(=O)c3sc(C)nc3C)=C(O)C(=O)N2CCN2CCOCC2)c1 (stereo not given) -1.07%, COC(=O)C(NC(C)=O)(Nc1ccccc1)C(=O)OC 13.2%, COC(=O)CSc1nc2sc3c(c2c(=O)n1C1CCCCC1)CCN(C)C3 -5.31%, CCOC(=O)N1CCN(/C=C(\C#N)c2nc3ccccc3s2)CC1 -10%, CC(C)C(=O)N1CCN(c2nc(-c3ccccc3)c3c(c2C#N)CCCC3)CC1 -9.28%, COc1cccc(OC)c1C(=O)N1CCN(S(=O)(=O)c2ccc(C)cc2)CC1 6.68%, Nc1nnnn1N=C1CCCCC1 -8.04%, N#Cc1nc(COc2ccc(Br)cc2)oc1N1CCCC1 3.52%, CCc1ccc2c(c1)C(C)=CC(C)(C)N2 -8.11%, Cc1nc(-c2coc3cc(OCC(=O)O)ccc3c2=O)cs1 3.59%, CCN(CC)CCCn1c(C)cc2c(c1=O)C(c1ccccc1)C(C#N)=C(N)O2 (stereo not given) 2.65%, c1cncc(-c2nnc3sc(C4CCCCC4)nn23)c1 -1.41%, Cc1cc(C)n(-c2nnc(C)n2/N=C/c2ccco2)n1 2.31%, COc1ccc2[nH]c(C)c(C(=O)CN3CC(C)OC(C)C3)c2c1 (stereo not given) 2.01%, COc1ccc(CCn2c(C)cc3c(c2=O)C(c2ccc4c(c2)OCO4)C(C#N)=C(N)O3)cc1OC (stereo not given) -21.6%, COc1ccc(N2CCN(c3oc(COc4ccc(Cl)cc4)nc3C#N)CC2)cc1 11.6%, C[C@]12CC[C@@H]3c4ccc(O[C@@H]5O[C@H](C(=O)O)[C@@H](O)[C@H](O)[C@H]5O)cc4CC[C@H]3[C@@H]1C[C@@H](O)[C@@H]2O 11.5%, COC(=O)CC1SC(=O)NC1=O (stereo not given) 7.23%, CC(C)C1Cc2c(C#N)c(N)n(C)c(=S)c2CO1 (stereo not given) 4.22%, c1ccc2c(c1)CCC[C@H]2C1=NCCN1 7.24% [at 38 µM], Clc1ccc([C@@H](c2ccccc2Cl)C(Cl)Cl)cc1 2.17% [at 38 µM], Cc1sc(-n2c(C)cc(/C=N/n3cnnc3)c2C)c(C#N)c1C -17%, CC[C@]1([C@H]2O[C@@H]([C@@H]3O[C@](O)(CO)[C@@H](C)C[C@H]3C)C[C@H]2C)CC[C@@H]([C@]2(C)CC[C@@]3(C[C@@H](O)[C@@H](C)[C@@H]([C@H](C)[C@H](OC)[C@H](C)C(=O)O)O3)O2)O1 -3.04%, COc1ccc2c(c1OC)C(=O)N1c3ccccc3C(=O)N(c3ccccc3F)C21 (stereo not given) -18.4%
